# Reference: the supplement of paper PMC12636033
# ± gives the standard deviation of the averaged measurements. Whole data set: some 33,000 sequences, median “E-score (rank enrichment, -0.5 to 0.5)” near -0.0068, cut for the highest 2% near 0.24. The list comes from a sample in which the highest values are over-represented; it also holds similar and randomly drawn sequences.
# System: muMax20 (Max(13-93) K31hArg/K57hArg, M65Nle)
# Experiment: PBM 8-mer E-score (E-score (rank enrichment, -0.5 to 0.5)); higher = stronger preferential binding
# Experimental: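 Protein binding microarray (universal PBM chip covering all 10-mers in fixed probe flanks) with chemically synthesized human Max(13-93) bHLH-LZ analogs (not full-length Max) bearing noncanonical residues (hArg, Tha, Aib, Nle at 65) and aromatic Cys staples. Read-out per 8-mer (and its reverse complement): E-score (rank-based enrichment, -0.5 to 0.5) and Z-score of median probe intensity.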
row,Sequence,PBM 8-mer E-score
1,GGAAACAA,0.0706 ± 0.057
2,CCATTAAC,0.239 ± 0.015
3,ATCCTCAA,-0.0775 ± 0.063
4,AAGTATAT,0.183 ± 0.0083
5,CCCCGCCC,0.322 ± 0.043
6,ACACGTCG,-0.148 ± 0.048
7,ACATTTAG,0.136 ± 0.066
8,ACAGAGCC,-0.0681 ± 0.01
9,CTCGGGTC,-0.292 ± 0.04
10,ACATGATA,0.197 ± 0.045
11,ATATTTTA,0.203 ± 0.0096
12,CACATGTC,0.12 ± 0.087
13,ACTATAGA,0.117 ± 0.049
14,ATTAAACC,0.164 ± 0.03
15,ATTAAAAC,0.269 ± 0.022
16,GTGGCACA,0.137 ± 0.017
17,TTATTAAA,0.142 ± 0.044
18,AAAATTTT,0.305 ± 0.019
19,AGACCTGG,-0.177 ± 0.069
20,TTAAATAA,0.18 ± 0.063
21,AAAACCTT,0.103 ± 0.011
22,AAACACGT,0.342 ± 0.016
23,GCGAAATA,0.104 ± 0.11
24,ACCCACCA,0.0656 ± 0.034
25,CGTGAAAA,0.213 ± 0.11

row,Sequence,PBM 8-mer E-score
1,CTGGAAGA,0.0596 ± 0.037
2,ATTATATG,0.251 ± 0.03
3,ATAAGAAC,0.24 ± 0.081
4,GTAGTAGA,0.0328 ± 0.058
5,ATAACACA,0.186 ± 0.067
6,AGAAAAAA,0.231 ± 0.056
7,ATTGTAAA,0.244 ± 0.021
8,ACAAAACG,0.187 ± 0.013
9,CGCGGGTA,-0.0475 ± 0.074
10,CGATATAA,0.267 ± 0.016
11,CAGCCTGA,-0.0558 ± 0.092
12,ATATGCCA,0.242 ± 0.062
13,ATCCTGAC,-0.115 ± 0.039
14,ACCACTAG,0.0698 ± 0.15
15,CTTTTCAC,0.311 ± 0.078
16,CGTTACAC,-0.0405 ± 0.053
17,CCCGCCCA,0.317 ± 0.073
18,ACATGTGC,0.265 ± 0.089
19,CCCGAATA,-0.0449 ± 0.17
20,CGACGGTC,-0.172 ± 0.15
21,AACCCCCA,-0.337 ± 0.0059
22,CATAGCAC,0.258 ± 0.0042
23,ACCACGTG,0.477 ± 0.026
24,AACATACG,0.278 ± 0.03
25,ATTCTATG,0.109 ± 0.0098

row,Sequence,PBM 8-mer E-score
1,TGCGAACA,0.109 ± 0.11
2,GGGTTCCA,-0.11 ± 0.023
3,CGTGTATC,0.238 ± 0.025
4,ATGTATCA,0.135 ± 0.08
5,TAAATCAA,0.261 ± 0.01
6,CATTATAA,0.0818 ± 0.00099
7,GACGGCCA,-0.0819 ± 0.046
8,CTTATTAC,0.101 ± 0.014
9,TCGATGAA,-0.0576 ± 0.025
10,AACGGCCC,-0.263 ± 0.018
11,ATTATTAA,0.212 ± 0.035
12,CAGACACG,-0.0512 ± 0.046
13,ACGTGTCA,0.278 ± 0.094
14,AGATGCAG,-0.0831 ± 0.013
15,CAAGTCGC,-0.102 ± 0.035
16,AATAATCC,0.0218 ± 0.0033
17,AACTTGAT,0.198 ± 0.024
18,GAACATAA,0.123 ± 0.095
19,GAGTGGCA,-0.0109 ± 0.066
20,AGTTTATG,0.0668 ± 0.014
21,GATGTGAA,0.105 ± 0.079
22,GACTAAGC,-0.239 ± 0.043
23,GATTTCAA,-0.0671 ± 0.11
24,CTGCTGCC,-0.156 ± 0.007
25,AGGAACTA,-0.0068 ± 0.0036

row,Sequence,PBM 8-mer E-score
1,CATTATTA,0.242 ± 0.051
2,CAGTTAGG,0.0928 ± 0.049
3,AAGAGACC,0.0547 ± 0.019
4,ACATTAAC,0.175 ± 0.0064
5,AATATTAG,0.175 ± 0.04
6,CGTGCTCC,0.0253 ± 0.0099
7,AGCCAGCC,-0.293 ± 0.06
8,AATGACCC,0.074 ± 0.021
9,ATCATGTC,0.225 ± 0.024
10,ACCCACCC,0.299 ± 0.091
11,CGTGCACA,0.098 ± 0.028
12,CGCGAACC,-0.2495 ± 0.00081
13,TACCCCAA,0.157 ± 0.005
14,CCACCCCC,-0.12 ± 0.084
15,AAGGCCGG,-0.243 ± 0.084
16,CACATATG,0.131 ± 0.036
17,AGACCAGA,-0.0423 ± 0.084
18,AACGAATT,0.236 ± 0.0088
19,AAAAATCT,0.0641 ± 0.091
20,CCTAGTAC,0.0875 ± 0.082
21,ACGTATCG,-0.00982 ± 0.017
22,CTATGCCA,0.0539 ± 0.12
23,GTGATGTA,0.2775 ± 0.00062
24,GATGTGAC,-0.206 ± 0.059
25,ATCTACTA,0.2783 ± 0.0027

row,Sequence,PBM 8-mer E-score
1,AATATTGC,0.138 ± 0.076
2,ATATTATG,0.276 ± 0.015
3,CCGTGCCG,-0.206 ± 0.017
4,AGTTAGTC,-0.094 ± 0.036
5,AAATAACG,0.309 ± 0.086
6,CTTCTCAA,0.0152 ± 0.1
7,CAGAGTGA,0.00192 ± 0.0028
8,CCCACGCG,0.246 ± 0.025
9,TTAATAAA,0.238 ± 0.028
10,TTAAAGAA,0.17 ± 0.072
11,ATTGTATG,0.139 ± 0.039
12,GTTAGAAC,-0.0507 ± 0.042
13,TAATCTGA,-0.0143 ± 0.051
14,TAATATGA,0.221 ± 0.017
15,AATTATTA,0.309 ± 0.036
16,GGTAAGAA,0.0527 ± 0.1
17,AAAACAAG,0.111 ± 0.034
18,CTGAGCAC,-0.0319 ± 0.049
19,GAGGAGCC,-0.1 ± 0.084
20,CCGTGTTA,0.103 ± 0.017
21,CTAAGGTA,0.0373 ± 0.061
22,GGTTTCAA,0.0825 ± 0.073
23,AGGGGTCG,-0.0534 ± 0.037
24,ATGCATGG,0.132 ± 0.097
25,CCGTGGAC,-0.13 ± 0.12

row,Sequence,PBM 8-mer E-score
1,AGTTGCAC,-0.00822 ± 0.011
2,TATTTCAA,0.257 ± 0.016
3,CGCTCTCC,-0.192 ± 0.091
4,GCTTGCAA,0.0886 ± 0.032
5,AATATGTG,0.28 ± 0.094
6,TAAACACA,0.218 ± 0.043
7,GACGTAAC,0.0633 ± 0.061
8,CTGTAAAA,0.0545 ± 0.043
9,GATGCGTA,0.0917 ± 0.02
10,AATAGTAG,0.0461 ± 0.02
11,CCACCCCA,0.261 ± 0.066
12,CTAACTAA,0.00786 ± 0.039
13,AATTGGGA,0.239 ± 0.021
14,AGCGCTCC,-0.263 ± 0.015
15,GGATAATA,0.0335 ± 0.0051
16,ACATGAAC,0.0854 ± 0.018
17,CCTACACG,0.00955 ± 0.02
18,ATGAATAG,0.172 ± 0.08
19,ATAAAGCA,0.243 ± 0.037
20,TCCACCCA,0.00135 ± 0.18
21,GAACAATA,0.0766 ± 0.03
22,GGCTGACA,-0.104 ± 0.086
23,CATATATC,0.171 ± 0.05
24,GTATGAGA,0.161 ± 0.072
25,GTCTTAGA,-0.0878 ± 0.12

row,Sequence,PBM 8-mer E-score
1,ACGGGAGT,0.0635 ± 0.097
2,ATTAGATG,0.226 ± 0.051
3,AACGTGCG,0.129 ± 0.053
4,ACGTGTCC,0.166 ± 0.052
5,CATGTATA,0.228 ± 0.034
6,CACATACC,-0.0465 ± 0.058
7,CTGTGTGA,0.134 ± 0.012
8,ATTTCACC,0.0208 ± 0.092
9,ATATAACG,0.269 ± 0.044
10,ATTAAACA,0.132 ± 0.15
11,AGACGGAT,0.0634 ± 0.17
12,ACAAACCC,0.11 ± 0.054
13,AAGATTTG,0.0326 ± 0.071
14,CACATATA,0.325 ± 0.081
15,ATCCACCA,0.068 ± 0.024
16,GAAGACGA,-0.0988 ± 0.065
17,GCCACCCC,-0.0921 ± 0.047
18,CCCTCATA,0.135 ± 0.065
19,CAATAACA,0.26 ± 0.066
20,CTACTTAA,0.09273 ± 0.00059
21,AGTATACA,0.175 ± 0.1
22,ATAATACA,0.281 ± 0.027
23,CACTTGCC,0.168 ± 0.14
24,AATAAATC,0.0155 ± 0.081
